AI-2 QS mod = Vibrio harveyi AI-2 quorum sensing modulation | Vibrio harveyi JMH597 AI-2 luminescence/OD600 ratio, 9 h; active compounds read low; strain lacks LuxN and CqsS sensors; 0 = neutral-control median | activity change, % at 7.5 µM | hit rate 0.4% among 300,000; in the data active = activity change below about -75%, passing the limit was not always enough; inconclusive = no clear call, values can overlap the other calls;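 also: luminescence divided by OD600 gain over 9 h not by final OD600 alone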
ARNT TACC3 PPI = ARNT/TACC3 interaction disruption. Q9Y6A5. AlphaScreen His-ARNT PAS-B/GST-TACC3 binding, luminescence; TACC3 fragment carries E629A point mutation. inhibition, % at 9.99 µM. hit rate 0.66% among 390,000. AID 623870;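 active = mean inhibition of replicates at least 50% and at least half of replicates each reaching 50%; inconclusive = half or more replicates reach 50% but mean below 50%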;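 also: 0% = complete ARNT plus TACC3 wells and 100% = ARNT alone without TACC3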
Rin1-Abl PPI inh = human Rin1-Abl interaction inhibition | hit rate 0.4% among 360,000 | inhibition, % at 7.35 µM | TR-FRET Rin1/Abl binding, biochemical; in the data active = inhibition above about 5%, passing the limit was not always enough
sPLA2-III inh = Blocks human group III sPLA2 activity; Q9NZ20; QFRET BODIPY PC-A2 liposome hydrolysis, fluorescence; inhibition, % at 12.2 µM; hit rate 0.56% among 370,000;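 active = inhibition above mean plus 3 SD of compounds lying within the high and low control bounds, cut at about 19% in these data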;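 also: 0% = median of test compound wells and 100% = no enzyme DMSO wells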
Target sequence (Q9NZ20 whole entry, looked up): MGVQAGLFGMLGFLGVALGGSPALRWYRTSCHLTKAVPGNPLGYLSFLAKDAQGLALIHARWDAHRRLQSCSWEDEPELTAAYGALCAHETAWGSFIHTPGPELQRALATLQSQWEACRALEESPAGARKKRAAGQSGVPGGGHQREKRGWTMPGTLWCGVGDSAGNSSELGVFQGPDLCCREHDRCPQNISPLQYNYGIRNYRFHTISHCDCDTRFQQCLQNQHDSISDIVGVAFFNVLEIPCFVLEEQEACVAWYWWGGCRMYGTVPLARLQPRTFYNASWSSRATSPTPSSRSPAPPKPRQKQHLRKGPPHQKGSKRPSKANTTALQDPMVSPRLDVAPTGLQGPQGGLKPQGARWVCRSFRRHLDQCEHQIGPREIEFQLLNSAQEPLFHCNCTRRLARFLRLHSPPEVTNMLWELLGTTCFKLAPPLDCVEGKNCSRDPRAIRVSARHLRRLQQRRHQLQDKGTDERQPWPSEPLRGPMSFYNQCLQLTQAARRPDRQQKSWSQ
JMH597 growth rt = retest Vibrio harveyi JMH597 growth inhibition. shares compounds with AI-2 QS mod. OD600 absorbance, 9 h; lacks LuxN and CqsS sensors. growth inhibition, % at 7.5 µM. hit rate 1% among 750. AID 2726;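 active = every replicate shows growth inhibition above 50%; inconclusive = at least half, but not all, replicates pass that cutoff; inactive = fewer than half of replicates pass it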
BB721 lum counter = retest counter-screen: BB721 constitutive quorum sensing luminescence decrease. shares compounds with AI-2 QS mod. Vibrio harveyi BB721 luminescence, 9 h. inhibition, % at 7.5 µM. hit rate 95% among 750. AID 2727;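 active = inhibition above about 80% in every replicate, not just on average, limit read from the data; inconclusive = at least half of replicates past the limit, but not all; inactive = fewer than half of replicates past the limit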
BB721 growth rt = retest: blocks Vibrio harveyi BB721 growth. OD600 absorbance, 9 h. shares compounds with AI-2 QS mod. growth inhibition, % at 7.5 µM. AID 2728. hit rate 3% among 750;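 active = every replicate shows growth inhibition above 50%; inconclusive = at least half but not all replicates above 50% inhibition; inactive = under half of replicates above 50% inhibition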
JMH597 AI-2 mod = Vibrio harveyi AI-2 signaling luminescence modulation – JMH597 strain, confirmation. shares compounds with AI-2 QS mod. Vibrio harveyi JMH597 AI-2 quorum sensing luminescence, 9 h; luxN and CqsS knockout, AI-2 only. inhibition, % at 7.5 µM. hit rate 97% among 750. AID 2736;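 active = every replicate shows more than 75% inhibition of signal versus neutral control wells; inconclusive = half to three quarters of replicates exceed 75% inhibition; inactive = fewer than half of replicates exceed 75% inhibition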
* = called active by the depositor; ? = inconclusive; / = no result shown. Hits are enriched below; roughly 1.5% of the tested compounds scored in any of these assays.

SMILES | AI-2 QS mod | ARNT TACC3 PPI | Rin1-Abl PPI inh | sPLA2-III inh | JMH597 growth rt | BB721 lum counter | BB721 growth rt | JMH597 AI-2 mod
O=C(O)c1ccc(N/N=C/c2cc3c(cc2[N+](=O)[O-])OCO3)cc1 | ? | 1 | 0 | -2 | 26 | 93* | 15 | 94*
O=C1NN=C(c2ccc(Br)cc2)CC1c1ccc(Cl)cc1 (stereo not drawn) | -84* | 1 | -1 | -18 | 4 | 98* | 12 | 97*
C/C=C/c1cnc2c(c1)C(=O)N([C@@H](C)CO)C[C@H](C)[C@@H](CN(C)C(=O)Cc1ccccc1)O2 | / | -7 | / | / | / | / | / | /
COc1cccc(O)c1CN1CCC(C(=O)Nc2ccc(Oc3cccnc3)cc2)CC1 | 2 | -11 | 0 | 6 | / | / | / | /
CCc1ccc(C2CC(c3ccc(Cl)cc3)=NNC2=O)cc1 (stereo not drawn) | -82* | -6 | -3 | -1 | -8 | 88* | -22 | 87*
Clc1ccc(OCc2cc(-c3ccccc3)no2)cc1Cl | ? | 4 | 1 | -4 | -16 | 97* | -25 | 98*
COc1ccc(Cc2nc(-c3cccc(C)c3)no2)cc1 | -80* | -19 | 2 | 8 | 3 | 94* | -259 | 96*
Clc1cccc(CNc2nc(-c3cccnc3)nc3ccccc23)c1 | 3 | -1 | 4 | -10 | / | / | / | /
Clc1cccc(OCc2nnc(-c3ccccc3Br)o2)c1 | -90* | -30 | 2 | -8 | ? | 97* | 82* | 98*
COC(=O)c1cccc(NC(=O)Cn2nnc3ccccc32)c1 | -84* | -4 | 2 | 3 | 12 | 90* | 8 | 93*
COc1ccc(CC(=O)Oc2ccc(C)cc2C)cc1 | 7 | -24 | 0 | 7 | / | / | / | /
CCc1ccc2nc(NC(=O)CSCc3c(C)noc3C)sc2c1 | -90* | -2 | -1 | -16 | 11 | 94* | -109 | 96*
CNc1nc(SCC(=O)Nc2ccc(Cl)c(Cl)c2)nc(N2CCOCC2)n1 | ? | -5 | -1 | 3 | -13 | -13 | -22 | -2
CCCC(O)C#Cc1cnc2c(c1)C(=O)N([C@H](C)CO)C[C@H](C)[C@H](CN(C)S(=O)(=O)c1ccc(OC)cc1)O2 (stereo partly drawn) | / | -4 | / | / | / | / | / | /
Cc1noc(C)c1NC(=O)Nc1ccc2c(c1)C(=O)N([C@H](C)CO)C[C@@H](C)[C@@H](CN(C)Cc1ccccc1)OCCCC[C@@H](C)O2 | / | 2 | / | / | / | / | / | /
Cc1ccc(S(=O)(=O)/C=C/c2ccccc2)cc1 | -85* | -2 | -1 | -2 | 19 | 93* | -37 | 100*
COc1ccc(NC(=O)N(C)C[C@@H]2OCCCC[C@@H](C)Oc3ccc(NC(=O)Nc4ccc(F)cc4)cc3C(=O)N([C@@H](C)CO)C[C@@H]2C)cc1 | / | 6 | / | / | / | / | / | /
COC(=O)c1cccc(NC(=O)C(C)N2C(=O)c3ccccc3C2=O)c1 (stereo not drawn) | -86* | 0 | -2 | -9 | 20 | 95* | 17 | 97*
COc1ccc(S(=O)(=O)Nc2ccc3c(c2)C(=O)N([C@@H](C)CO)C[C@H](C)[C@@H](CN(C)C(=O)Cc2ccccc2)OCCCC[C@H](C)O3)cc1 | / | 16 | / | / | / | / | / | /
Cc1cccc(Oc2coc3cc(O)ccc3c2=O)c1 | -87* | -5 | 0 | -13 | 26 | 98* | 44 | 98*
Cc1nn(Cc2ccc(Cl)cc2)c(C)c1NC(=O)c1c(-c2ccccc2)noc1C | -80* | -2 | 2 | -4 | 1 | 93* | -8 | 94*
O=C(COC(=O)c1ccco1)Nc1nc2ccccc2s1 | ? | 4 | -1 | 4 | -2 | 94* | 11 | 95*
COc1ccc(NC(=O)N2C[C@H](O)COC[C@@H]3O[C@@H](CC(=O)N4CCOCC4)CC[C@H]32)cc1 | / | 3 | / | / | / | / | / | /
O=C(Nc1nc2ccccc2[nH]1)c1ccc(F)cc1 | 12 | 2 | -1 | -5 | / | / | / | /
CNC[C@@H]1OCCCC[C@@H](C)Oc2ccc(NS(=O)(=O)c3cn(C)cn3)cc2C(=O)N([C@H](C)CO)C[C@@H]1C | / | -33 | / | / | / | / | / | /
SMILES | AI-2 QS mod | ARNT TACC3 PPI | Rin1-Abl PPI inh | sPLA2-III inh | JMH597 growth rt | BB721 lum counter | BB721 growth rt | JMH597 AI-2 mod
O=C(c1cc2cc(Cl)ccc2[nH]1)N1CCN(C(=O)c2ccco2)CC1 | -94* | -7 | 1 | 2 | 15 | 97* | 15 | 98*
Cc1ccc(/C=C/C(=O)c2ccc(O)cc2)cc1 | -94* | 0 | -1 | -29 | -7 | 97* | -22 | 98*
COc1cccc(/C=N/NC(=S)Nc2cccc(S(=O)(=O)N(C)C)c2)c1 | 17 | 13 | 0 | 7 | / | / | / | /
COC(=O)c1cc(NC(=O)CC2SCCNC2=O)cc(C(=O)OC)c1 (stereo not drawn) | 8 | -8 | -1 | 2 | / | / | / | /
O=C(N/N=C/c1ccccn1)c1ccccc1 | 1 | 18 | -2 | 0 | / | / | / | /
Cc1ccc(CNC(=O)Nc2cccs2)cc1 | -82* | 2 | 3 | -5 | 15 | 95* | 25 | 95*
N#Cc1nc(-c2ccccc2)oc1NCc1ccco1 | ? | 9 | 0 | -8 | 6 | 90* | 3 | 93*
O=C(O)c1cc(N=Nc2c(O)ccc3ccccc23)cc(C(=O)O)c1 | / | / | -2 | 5 | / | / | / | /
Cc1c(NC(=O)c2ccccc2)c(=O)n(-c2ccccc2)n1C | -8 | 1 | -3 | 0 | / | / | / | /
CCOc1ccc(NC(=S)N=Nc2c(O)[nH]c3ccccc23)cc1 | 28 | 0 | -1 | 19 | / | / | / | /
OC(COCc1ccc2c(c1)OCO2)CN1CCCCC1 (stereo not drawn) | 6 | -7 | -4 | 4 | / | / | / | /
CCCc1cn(CC[C@@H]2CC[C@H](NC(=O)C3CCCC3)[C@H](CO)O2)nn1 | / | 6 | / | / | / | / | / | /
C[C@@H]1CN([C@@H](C)CO)C(=O)c2cc(NS(=O)(=O)c3cn(C)cn3)ccc2O[C@@H](C)CCCCO[C@@H]1CN(C)C(=O)Nc1ccccc1 | / | -7 | / | / | / | / | / | /
O=C(/C=C/c1ccccc1)NNc1ccc(Cl)cc1 | -97* | -9 | 2 | 7 | 32 | 100* | ? | 100*
O=C(O)C[C@H]1C[C@@H]2c3cc(NS(=O)(=O)c4ccccc4)ccc3O[C@@H]2[C@@H](CO)O1 | / | -3 | / | / | / | / | / | /
CCCCCn1cnc2c(sc3nc4c(cc32)CSC(C)(C)C4)c1=O | 22 | -4 | 2 | 6 | / | / | / | /
Clc1ccc2oc(SCc3cccnc3)nc2c1 | -81* | -1 | -4 | -7 | 1 | 97* | 15 | 96*
CN(C)c1ccc(C=NC(CO)C(O)c2ccc([N+](=O)[O-])cc2)cc1 (stereo not drawn) | 11 | 5 | -2 | 2 | / | / | / | /
O=C(NCCN1CCCCC1)[C@H]1N[C@H]2c3ccc(-c4ccncc4)c(=O)n3C[C@H]2[C@@H]1CO | / | -1 | / | / | / | / | / | /
C[C@@H]1CN([C@@H](C)CO)C(=O)c2cccc(NC(=O)C3CC3)c2O[C@H]1CN(C)Cc1ccc(-c2ccccc2)cc1 | / | 14 | / | / | / | / | / | /
